# Shown are actives, neighbours in structure and some others; about 2.4% of the full set was active somewhere.
# CHT inh: inhibitors of human choline transporter CHT. Q9GZV3. CHT-expressing cells, membrane potential dye, choline response; stronger effect = lower value. B-score at 10 µM. 0.86% of 310,000 active. AID 488975;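 active = B-score over 3 SD under the library average, and starting fluorescence ratio not unusually high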;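 also: choline stimulus applied at its EC90 after an EC20 pre-addition; B-score computed on integrated fluorescence ratio after choline addition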
# Target sequence (Q9GZV3 whole entry, looked up): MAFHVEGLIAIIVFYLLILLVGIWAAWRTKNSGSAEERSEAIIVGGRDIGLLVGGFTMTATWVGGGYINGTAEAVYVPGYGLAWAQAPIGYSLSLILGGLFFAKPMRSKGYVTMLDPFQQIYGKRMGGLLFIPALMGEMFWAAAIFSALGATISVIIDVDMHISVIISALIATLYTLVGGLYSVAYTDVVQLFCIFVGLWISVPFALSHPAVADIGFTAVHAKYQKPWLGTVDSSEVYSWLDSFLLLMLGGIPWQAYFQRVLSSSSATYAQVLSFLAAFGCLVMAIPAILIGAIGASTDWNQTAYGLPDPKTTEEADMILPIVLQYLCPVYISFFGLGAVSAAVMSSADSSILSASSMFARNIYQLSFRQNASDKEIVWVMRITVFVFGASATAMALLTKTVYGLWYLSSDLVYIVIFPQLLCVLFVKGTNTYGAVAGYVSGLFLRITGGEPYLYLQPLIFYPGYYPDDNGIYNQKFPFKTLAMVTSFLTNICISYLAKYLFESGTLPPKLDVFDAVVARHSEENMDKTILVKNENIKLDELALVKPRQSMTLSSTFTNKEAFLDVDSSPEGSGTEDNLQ
# CHT allo act: allosterically activates the human high affinity choline transporter | Q9GZV3 | CHT-expressing cells, membrane potential dye, choline EC20; stronger effect = higher value; LV-AA mutant CHT in HEK293 cells | B-score at 10 µM | 0.49% of 310,000 active;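 active = initial fluorescence not abnormally high and integrated response B-score, plate-corrected, over 3 SD above library mean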
# ANO1 block: inhibitors of mouse TMEM16A calcium-activated chloride channel | Q8BHY3 | HEK293 TMEM16A/YFP iodide influx fluorescence, ionomycin | normalized B-score (activity score, 25-100; higher = stronger inhibition) at 10 µM | 1.2% of 310,000 active | AID 588511;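 active = ratio plate-corrected score three or more library SD toward inhibition, starting fluorescence score within five deviations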;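 also: score derived from kinetic fluorescence span divided by baseline fluorescence per well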
# TMEM16A act: mouse TMEM16A channel activation, primary screen. Q8BHY3. HEK293 TMEM16A/YFP-H148Q/I152L, iodide quench fluorescence; stronger effect = lower value. B-score at 10 µM. 0.3% of 340,000 active. AID 623877;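 active = fluorescence-ratio B-score plate-corrected deviation score at least 3 library SD below zero, with starting fluorescence score within 5 deviations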;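 also: channel opened by trigger with iodide after compound preincubation; score built on the fluorescence ratio of max minus min over baseline; more negative score means more quench and so TMEM16A activation or potentiation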
# CHT act confirm: human CHT activation, confirmatory screen; AID 504833; shares compounds with CHT allo act; 91% of 2,500 active; activation, % at 10 µM; CHT-expressing cells, membrane potential dye fluorescence (FDSS); % of choline EC20–EC90 response window; HEK293 expressing CHT LV-AA mutant; choline added at its EC20;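 active = primary screen active, with duplicate mean activation above negative control mean plus 3 SD, cut at about 11% in these data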
# HEK293 MP dye: counter-screen for CHT activators: effect in parental HEK293 cells; shares compounds with CHT allo act; AID 623908; ratio readout change at 10 µM, hits read low; membrane potential dye fluorescence (FDSS); measured after EC20 choline addition; 62% of 2,500 active;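 active = duplicate-averaged ratio beyond 3 SD from buffer wells, up or down, though filed actives are nearly all decreases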
# * = called active by the depositor; i = inactive; . = no result given.
SMILES,CHT inh,CHT allo act,ANO1 block,TMEM16A act,CHT act confirm,HEK293 MP dye
CN1C(=O)C(C)(C)c2cc(S(=O)(=O)N3CCCCCC3)ccc21,i,i,i,i,.,.
Cc1nnc2n(C)c(=O)c3c4c(sc3n12)COC(C)(C)C4,i,6.5*,i,i,74*,-72*
CSc1ccccc1NC(=O)CN(C)C(C)C(=O)NCc1ccc2c(c1)OCO2 (stereo unspecified),.,.,.,i,.,.
CN(C)c1nc(N)c(C(=O)N=C(N)N)nc1Cl,i,8.7*,i,i,56*,-39*
CC[C@H]1CN2CCc3cc(OC)c(OC)cc3C2C[C@@H]1C[C@H]1NCCc2cc(OC)c(OC)cc21 (stereo partly specified),i,14*,i,i,41*,-43*
CN(C)c1cccc2c(C=C(C#N)C#N)ccc(N(C)C)c12,i,11*,i,i,57*,-73*
COc1ccc(C)cc1NC(=O)CNc1ccccc1CN(C)C1CCCCC1,i,6.4*,i,i,22*,i
Cc1cc(C[n+]2cc(Br)ccc2N)c2ncccc2c1,i,8.5*,i,i,49*,-44*
CN(C)c1ccc(S(=O)(=O)NCC(=O)OCC(=O)c2ccc[nH]2)cc1[N+](=O)[O-],.,.,.,i,.,.
O=C(OCC(=O)N1CCCc2ccccc21)c1ccc(Cl)nc1,i,i,i,i,.,.
Cc1ccnc(NC(=O)C(C)N2C(=O)c3ccccc3S2(=O)=O)c1 (stereo unspecified),i,10*,i,i,6,i
COCCNc1cc(C)c(C#N)c2nc3ccccc3n12,i,i,i,i,24*,-49*
Cc1ccc2nc(N/C(N)=N/S(=O)(=O)c3ccc([N+](=O)[O-])cc3)nc(C)c2c1,i,i,i,i,.,.
CN1CCN(c2nc(C#N)cc(-c3ccccc3)n2)CC1,i,i,i,i,23*,-23*
CCc1ccc(CNC(=O)c2cc3c(C)nc4ccccc4c3o2)cc1,i,i,i,i,.,.
CCCN(CC(=O)Nc1ccccc1C)C(=O)c1ccc(C)c(S(=O)(=O)N2CCCCC2)c1,i,i,i,i,14*,i
O=[N+]([O-])c1ccc(CSc2nnc(Cc3ccccc3)n2-c2ccc(F)cc2)cc1,i,i,i,i,21*,i
CCOc1ccc(C(=O)Nc2ccc3c(c2)OCCO3)cc1,i,i,i,i,.,.
Cc1ccc(CC(=O)N2CCN(c3ccc([N+](=O)[O-])cc3)CC2)cc1,i,i,i,i,.,.
CCN(C(=O)COc1cccc2cccnc12)C1CCS(=O)(=O)C1 (stereo unspecified),i,i,i,i,52*,-38*
COc1ccc(Cl)cc1NC(=O)C1COc2ccccc2O1 (stereo unspecified),i,i,i,i,.,.
CC(=O)Oc1cc(C)cc2oc(=O)cc(-c3ccccc3)c12,i,i,i,i,.,.
Cc1nc(N2CCOCC2)c2oc3ccccc3c2n1,i,i,i,i,.,.
Cc1cc(C)cc(NC(=O)N2CCN(Cc3ccc4c(c3)OCO4)CC2)c1,i,i,i,i,.,.
CC(=O)c1cccc(N(CC(=O)Nc2ccccc2C(=O)N2CCCC2)S(C)(=O)=O)c1,i,i,i,i,.,.
SMILES,CHT inh,CHT allo act,ANO1 block,TMEM16A act,CHT act confirm,HEK293 MP dye
O=C(CCC1CCCCC1)NCCN1C2=NC[C@H](Cc3ccccc3)N2C[C@H]1Cc1ccc(O)cc1,i,6.8*,i,i,40*,i
CCN1CCN(c2cc(C)c3cc(NC(=S)N4CCCC4)ccc3n2)CC1,i,i,i,i,.,.
CCCCN(C)C(=S)Nc1ccc2nc(N3CCN(CC)CC3)cc(C)c2c1,i,i,i,i,.,.
CC(C)CN1CCN(Cc2cccc3cccnc23)CC1CCO (stereo unspecified),i,i,i,i,.,.
CCOP(=O)(OCC)c1nc(-c2cccc3ccccc23)oc1NCc1ccc(OC)cc1,i,i,i,i,.,.
CCOC(=O)c1ccc2c(c1)n(CCCS(=O)(=O)[O-])c(/C=C/c1ccc(Cl)cc1)[n+]2CC,i,11*,i,i,71*,-86*
COc1cc(/C=C2\CCn3c2nc2cc(C(=O)O)ccc2c3=O)ccc1OC(F)F,i,i,i,i,26*,-32*
CC1CCN(CCCn2c(SCC(=O)Nc3ccccc3Cl)nc3ccccc3c2=O)CC1,i,6.4*,i,i,52*,-34*
CN(Cc1ccc(F)cc1)C(=O)C(c1ccccc1)c1ccccc1,i,i,i,i,37*,i
CCOC(=O)Nc1nc(-c2ccccc2)c(C(=O)c2ccc(Cl)cc2)s1,i,i,i,i,35*,i
COC(=O)c1ccc(N2CCN(C)CC2)c(NC(=O)c2cccnc2)c1,i,10*,i,i,52*,-101*
CCOC(=O)C1CCCN(C(=O)C2CCC(CNS(=O)(=O)c3ccc(NC(C)=O)cc3)CC2)C1 (stereo unspecified),i,i,i,i,6,i
N=c1n(CCN2CCCCC2)c2ccccc2n1CC(O)c1cccc(Br)c1 (stereo unspecified),i,11*,i,i,37*,i
CCCN(CC(=O)Nc1cc(Cl)ccc1Cl)C(=O)/C=C/c1ccco1,i,6.8*,i,i,31*,i
CCN(CC)CC(=O)Nc1cc(N(C)C)nc2ccccc12,i,i,i,i,.,.
Cc1ccc(C(c2nnnn2C(C)(C)C)N2CCN(C3CCCC3)CC2)cc1 (stereo unspecified),i,i,i,i,.,.
O=[N+]([O-])c1cc(C(F)(F)F)ccc1NCCCCNS(=O)(=O)c1ccc(Cl)cc1,i,i,i,i,.,.
COc1ccc(Nc2nc3ccccc3n3nnnc23)cc1,i,i,i,i,.,.
Cc1cc(C)c(NC(=O)Cn2nc(-c3ccccc3)nc2-c2ccccc2)c(C)c1,i,i,i,i,.,.
CSc1nc(NCCCN(C)C)c2c3c(sc2n1)CN(C)CC3,i,i,i,.,.,.
Cc1cc(=O)n2c3ccccc3n(CC(O)CN3CCN(CCO)CC3)c2c1C#N (stereo unspecified),i,i,i,i,46*,-34*
O=C(c1ccc(CS(=O)c2ccccc2Cl)o1)N1CCN(c2ccccc2)CC1 (stereo unspecified),i,6.4*,i,i,17*,i
COc1cc(C(C2C(=O)CC(C)(C)CC2=O)C2C(=O)CC(C)(C)CC2=O)cc(OC)c1OC,i,i,i,i,.,.
COc1ccccc1N1CCN(C(c2ccccc2)c2nnnn2CCc2ccccc2)CC1 (stereo unspecified),i,i,i,i,17*,i

# High-throughput results deposited in PubChem BioAssay by Johns Hopkins Ion Channel Center.
